Test results reported in PubChem BioAssay AID1159580 (chemical genetic matrix, 2015).
The campaign covered roughly 5,500 compounds. About 2,000 (36%) were called active. Inconclusive results (about 18%) are left out. Rule as the data show it: active = normalized growth mostly below about 0.91 (no sharp cut-off); inconclusive = no clear call, values can overlap the other calls; inactive = mostly above about 0.92. The list shows a part of the results.

Test: chemical genetic growth profiling, strain panel (AID 1159580);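 also: tested at 20 µM; growth read once vehicle control cultures reached saturation at 30 °C; 1 = growth at the plate median or of vehicle wells; lower values mean less growth of the strain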
Settings: growth OD

Measured: normalized growth

CN[C@H](CC(=O)O)C(=O)O
inactive: S. cerevisiae deletion strains, locus YJR066W, strain TOR1, stronger effect = lower value 0.949 | S. cerevisiae deletion strains, locus YJR075W, strain HOC1, stronger effect = lower value 0.988 | S. cerevisiae deletion strains, locus YKL009W, strain mrt4, stronger effect = lower value 0.938 | S. cerevisiae deletion strains, locus YKL068W, stronger effect = lower value 1.01 | S. cerevisiae deletion strains, locus YKL085W, strain MDH1 (second series), stronger effect = lower value 1.01 | S. cerevisiae deletion strains, locus YKL085W, strain MDH1, stronger effect = lower value 1.01 | S. cerevisiae deletion strains, locus YKL160W, strain elf1, stronger effect = lower value 1.02 | S. cerevisiae deletion strains, locus YKL190W, strain CNB1, stronger effect = lower value 0.999 | S. cerevisiae deletion strains, locus YKR001C, strain vps1, stronger effect = lower value 0.989 | S. cerevisiae deletion strains, locus YKR026C, strain gcn3, stronger effect = lower value 1.02 | S. cerevisiae deletion strains, locus YKR091W, strain srl3, stronger effect = lower value 1.02 | S. cerevisiae deletion strains, locus YLL001W, strain dnm1, stronger effect = lower value 1.03 | S. cerevisiae deletion strains, locus YLL026W, stronger effect = lower value 1.03 | S. cerevisiae deletion strains, locus YLL041C, strain sdh2, stronger effect = lower value 1.01 | S. cerevisiae deletion strains, locus YLR027C, strain aat2, stronger effect = lower value 1.03 | S. cerevisiae deletion strains, locus YLR039C, strain RIC1, stronger effect = lower value 0.962 | S. cerevisiae deletion strains, locus YLR058C, strain SHM2, stronger effect = lower value 0.989 | S. cerevisiae deletion strains, locus YLR102C, strain apc9, stronger effect = lower value 0.989 | S. cerevisiae deletion strains, locus YLR113W, strain HOG1, stronger effect = lower value 1.07 | S. cerevisiae deletion strains, locus YLR221C, strain rsa3, stronger effect = lower value 1 | S. cerevisiae deletion strains, locus YLR258W, strain gsy2, stronger effect = lower value 1.02 | S. cerevisiae deletion strains, locus YLR262C, strain YPT6 (second series), stronger effect = lower value 1.01 | S. cerevisiae deletion strains, locus YLR262C, strain YPT6, stronger effect = lower value 0.936 | S. cerevisiae deletion strains, locus YLR268W, strain sec22, stronger effect = lower value 0.991 | S. cerevisiae deletion strains, locus YLR320W, strain mms22, stronger effect = lower value 0.992 | S. cerevisiae deletion strains, locus YLR330W, strain CHS5, stronger effect = lower value 0.991 | S. cerevisiae deletion strains, locus YLR342W, strain FKS1 (second series), stronger effect = lower value 0.983 | S. cerevisiae deletion strains, locus YLR342W, strain FKS1, stronger effect = lower value 1.02 | S. cerevisiae deletion strains, locus YLR357W, strain rsc2, stronger effect = lower value 0.995 | S. cerevisiae deletion strains, locus YLR370C, strain arc18, stronger effect = lower value 1.02 | S. cerevisiae deletion strains, locus YLR371W, strain rom2, stronger effect = lower value 0.997 | S. cerevisiae deletion strains, locus YLR384C, strain iki3, stronger effect = lower value 1.03 | S. cerevisiae deletion strains, locus YLR418C, strain cdc73, stronger effect = lower value 0.947 | S. cerevisiae deletion strains, locus YML016C, strain PPZ1, stronger effect = lower value 0.989 | S. cerevisiae deletion strains, locus YML032C, strain rad52, stronger effect = lower value 0.964 | S. cerevisiae deletion strains, locus YML120C, strain ndi1, stronger effect = lower value 1.03 | S. cerevisiae deletion strains, locus YML124C, strain tub3, stronger effect = lower value 0.99 | S. cerevisiae deletion strains, locus YMR058W, strain fet3, stronger effect = lower value 1.01 | S. cerevisiae deletion strains, locus YMR078C, strain ctf18, stronger effect = lower value 0.98 | S. cerevisiae deletion strains, locus YMR125W, strain sto1, stronger effect = lower value 1.08 | S. cerevisiae deletion strains, locus YMR129W, stronger effect = lower value 1.01 | S. cerevisiae deletion strains, locus YMR205C, strain PFK2, stronger effect = lower value 1.03 | S. cerevisiae deletion strains, locus YMR223W, strain ubp8, stronger effect = lower value 0.937 | S. cerevisiae deletion strains, locus YMR231W, strain pep5, stronger effect = lower value 0.998 | S. cerevisiae deletion strains, locus YMR307W, strain GAS1, stronger effect = lower value 0.89 | S. cerevisiae deletion strains, locus YNL067W, strain RPL9B, stronger effect = lower value 1.02 | S. cerevisiae deletion strains, locus YNL071W, strain lat1, stronger effect = lower value 1.02 | S. cerevisiae deletion strains, locus YNL153C, strain GIM3, stronger effect = lower value 1.03 | S. cerevisiae deletion strains, locus YNL183C, strain NPR1, stronger effect = lower value 0.992 | S. cerevisiae deletion strains, locus YNL209W, strain ssb2, stronger effect = lower value 1.01 | S. cerevisiae deletion strains, locus YNL233W, strain BNI4, stronger effect = lower value 1.01 | S. cerevisiae deletion strains, locus YNL248C, strain rpa49, stronger effect = lower value 0.98 | S. cerevisiae deletion strains, locus YNL250W, strain rad50, stronger effect = lower value 0.941 | S. cerevisiae deletion strains, locus YNL271C, strain bni1, stronger effect = lower value 0.977 | S. cerevisiae deletion strains, locus YNL298W, strain CLA4, stronger effect = lower value 0.972 | S. cerevisiae deletion strains, locus YNL307C, strain MCK1, stronger effect = lower value 0.976 | S. cerevisiae deletion strains, locus YNL322C, strain KRE1 (second series), stronger effect = lower value 1.03 | S. cerevisiae deletion strains, locus YNR049C, strain mso1, stronger effect = lower value 1.02 | S. cerevisiae deletion strains, locus YNR052C, strain pop2, stronger effect = lower value 0.978 | S. cerevisiae deletion strains, locus YOL006C, strain TOP1, stronger effect = lower value 1.06 | S. cerevisiae deletion strains, locus YOL012C, strain htz1 0.629 | S. cerevisiae deletion strains, locus YOL147C, strain pex11, stronger effect = lower value 0.984 | S. cerevisiae deletion strains, locus YOR001W, strain rrp6, stronger effect = lower value 1.02 | S. cerevisiae deletion strains, locus YOR061W, strain CKA2, stronger effect = lower value 0.994 | S. cerevisiae deletion strains, locus YOR069W, strain VPS5, stronger effect = lower value 0.991 | S. cerevisiae deletion strains, locus YOR070C, strain gyp1, stronger effect = lower value 1.01 | S. cerevisiae deletion strains, locus YOR080W, strain dia2, stronger effect = lower value 1.03 | S. cerevisiae deletion strains, locus YOR083W, strain WHI5, stronger effect = lower value 1.02 | S. cerevisiae deletion strains, locus YOR106W, strain vam3, stronger effect = lower value 1.01 | S. cerevisiae deletion strains, locus YOR136W, strain idh2, stronger effect = lower value 0.991 | S. cerevisiae deletion strains, locus YOR144C, strain elg1, stronger effect = lower value 0.99 | S. cerevisiae deletion strains, locus YOR184W, strain ser1, stronger effect = lower value 0.936 | S. cerevisiae deletion strains, locus YOR231W, strain MKK1, stronger effect = lower value 1.1 | S. cerevisiae deletion strains, locus YOR265W, strain rbl2, stronger effect = lower value 1.03 | S. cerevisiae deletion strains, locus YOR270C, strain vph1, stronger effect = lower value 1 | S. cerevisiae deletion strains, locus YOR290C, strain snf2, stronger effect = lower value 1.01 | S. cerevisiae deletion strains, locus YOR316C, strain cot1, stronger effect = lower value 0.991 | S. cerevisiae deletion strains, locus YPL051W, strain arl3, stronger effect = lower value 1.02 | S. cerevisiae deletion strains, locus YPL078C, strain atp4, stronger effect = lower value 0.989 | S. cerevisiae deletion strains, locus YPL106C, strain sse1, stronger effect = lower value 1.04 | S. cerevisiae deletion strains, locus YPL240C, strain hsp82, stronger effect = lower value 1.04 | S. cerevisiae deletion strains, locus YPL256C, strain CLN2, stronger effect = lower value 1.06 | S. cerevisiae deletion strains, locus YPR119W, strain clb2, stronger effect = lower value 0.987 | S. cerevisiae deletion strains, locus YPR141C, strain kar3, stronger effect = lower value 0.985 | S. cerevisiae deletion strains, locus YPR163C, strain tif3, stronger effect = lower value 0.995 | S. cerevisiae deletion strains, locus YPR167C, strain met16, stronger effect = lower value 0.981 | S. cerevisiae deletion strains, strain wtn01, stronger effect = lower value 0.963 | S. cerevisiae strains, strain wild type, stronger effect = lower value 0.995
